Shown are actives, neighbours in structure and some others; about 3.7% of the full set was active somewhere.
TIM10 inh: inhibits growth of TIM10 yeast strain; actives 1.4% (n = 330,000); S. cerevisiae TIM10 strain growth, BacTiter-Glo luminescence, 24 h; inhibition, % at 10 µM;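 active means inhibition of 40% or more at the single tested concentration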;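 further: wild-type TIM10 isogenic control strain grown at permissive 25 °C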
PfHsp90 yeast 2: growth inhibition of yeast expressing Plasmodium Hsp90; S. cerevisiae expressing PfHsp90, BacTiter-Glo ATP, 48 h; yeast lacking PDR1 and PDR3 efflux regulators; inhibition, % at 9.4 µM; actives 0.32% (n = 310,000);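 active means every replicate shows inhibition above about 80%, whatever the replicate mean, limit read from the data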;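 further: 0% = DMSO neutral controls and 100% = 20 µM radicicol positive controls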
tim23-1 inh: inhibits growth of tim23-1 mutant yeast; S. cerevisiae tim23-1 growth, BacTiter-Glo luminescence, 24 h; inhibition, % at 20 µM; actives 1.3% (n = 330,000);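 active means growth inhibition of the mutant yeast at or above 50%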;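 further: temperature-sensitive mutant grown at 25 °C; plate controls were DMSO-treated mutant yeast for no effect and medium wells lacking yeast for full effect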
Rce1 inhib: yeast Ras-converting enzyme inhibition; Q03530; yeast membranes, quenched prenylated peptide cleavage fluorescence; calls only; actives 0.27% (n = 290,000);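 active means fall in fluorescence gain of 50% or more versus controls, with final raw signal at or below 3038400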;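 further: plate controls were neutral control wells for no effect and wells lacking membranes for full effect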
Target sequence (Q03530 whole entry, looked up): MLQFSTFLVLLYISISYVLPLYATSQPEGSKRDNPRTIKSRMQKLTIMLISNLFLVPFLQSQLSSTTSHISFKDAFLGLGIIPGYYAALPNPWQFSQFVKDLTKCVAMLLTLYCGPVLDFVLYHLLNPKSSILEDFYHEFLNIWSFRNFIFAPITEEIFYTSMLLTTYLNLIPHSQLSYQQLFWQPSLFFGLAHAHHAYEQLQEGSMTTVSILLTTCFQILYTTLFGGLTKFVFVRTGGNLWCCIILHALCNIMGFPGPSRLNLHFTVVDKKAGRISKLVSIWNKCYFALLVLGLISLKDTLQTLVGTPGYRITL
tim10-1 inh: growth inhibitors of tim10-1 mutant yeast | inhibition, % at 20 µM | S. cerevisiae tim10-1 ts strain growth, BacTiter-Glo, 24 h | AID 463190 | actives 2.2% (n = 330,000);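 active means inhibition of at least 40%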;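 further: mutant grown at 25 °C; 0% = DMSO wells with yeast and 100% = wells holding no yeast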
tim10-1 conf: tim10-1 yeast growth inhibition, confirmed; actives 56% (n = 7,400); S. cerevisiae tim10-1 ts strain growth, BacTiter-Glo, 24 h; shares compounds with tim10-1 inh; AID 463213; inhibition, % at 20 µM;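 active means inhibition of yeast growth at or above a set limit in either of two repeat tests at 20 µM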;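 further: tim10-1 mutant grown at permissive 25 °C to find synthetic lethal compounds; 0% = DMSO yeast wells and 100% = medium wells without yeast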
An asterisk follows results filed as active; i = inactive; nt = no result given.

SMILES | TIM10 inh | PfHsp90 yeast 2 | tim23-1 inh | Rce1 inhib | tim10-1 inh | tim10-1 conf
Cc1cc(NC(=O)c2noc3c2CCCC3)nn1Cc1ccc(Cl)cc1 | 17 | 6 | 27 | i | 45* | 22
O=C(c1ccco1)N1CCN(c2ncnc3scc(-c4ccc(F)cc4)c23)CC1 | 32 | 1 | 19 | i | 49* | 36*
CCc1noc(C)c1C(=O)Nc1ccc(F)c(F)c1 | 13 | nt | 2 | i | 4 | nt
O=C(c1cn(-c2ccccc2)nc1-c1ccc(Cl)s1)N1CCOCC1 | 21 | -124 | 25 | i | 44* | 25
CC(C)/C=C1\CC/C(=C\c2cccnc2)C1=O | 30 | 17 | 41 | i | 23 | nt
Cc1cc(Nc2ccccc2)c2c([N+](=O)[O-])c(C)cc(C)c2n1 | 32 | nt | 45 | i | 41* | 27
Cc1ccc(S(=O)(=O)N2CCc3ccccc3C2CC(=O)O)cc1 (configuration not stated) | -9 | 17 | 14 | i | -2 | nt
COc1ccc2nc(N3CCN(C(=O)c4ccc5ncsc5c4)CC3)sc2c1 | 1 | 4 | 9 | i | 18 | nt
Cc1ccc(C(=O)Oc2oc(-c3ccccc3)nc2C=Nc2ccc(N(C)C)cc2)cc1 | 3 | 4 | 19 | i | 26 | nt
C=CCN1C(=O)/C(=C2\SC(N3CCOCC3)=NC2=O)c2cc(Br)ccc21 | 29 | 2 | 41 | i | 51* | 8
O=C(c1sc2ccccc2c1Cl)N1CCN(c2ccccc2F)CC1 | 3 | 9 | 30 | i | 42* | 28
Cc1c(C(=S)NC(=O)C2CC2)c(=O)n(-c2ccccc2)n1C | 14 | 33 | 11 | i | 7 | nt
O=C(CSCc1cccc(Br)c1)N/N=C/c1ccc2c(c1)OCO2 | 14 | 2 | 37 | i | 43* | 36*
Cc1nc2ccccc2n1CC(=O)OCC(=O)NCc1ccccc1 | -19 | 11 | 10 | i | -7 | nt
CCCc1nc2oc3cc(OC)ccc3c(=O)c2c(=O)n1Cc1ccco1 | -17 | -38 | 0 | i | 22 | nt
N/C(=N\OC(=O)CC1CCCCC1)c1ccc([N+](=O)[O-])cc1 | 29 | -8 | 45 | i | 70* | 51*
Cn1c(NCCO)nc2c1c(=O)n(Cc1ccc(F)cc1)c(=O)n2C | -17 | 22 | -10 | i | 4 | nt
O=S(=O)(c1ccc2oc(=S)[nH]c2c1)N1CCCCC1 | 6 | -9 | -10 | i | -8 | nt
CCc1cccc(NC(=O)CS(=O)Cc2nc(-c3ccc(C)cc3)oc2C)c1 (configuration not stated) | 26 | -21 | 31 | i | 47* | 35*
COc1ccc(CNC(=S)NC2CCCC2)cc1 | 15 | 12 | 12 | i | 7 | nt
CCc1nc2cc(Cl)c(Cl)cc2[nH]1 | 32 | 5 | 27 | i | 41* | 37*
Cc1ccnc(Sc2ccc([N+](=O)[O-])cc2[N+](=O)[O-])n1 | 26 | 7 | 40 | i | 59* | 53*
Cc1c(C(=O)Nc2ccc(F)cc2)sc2ncn(CC(=O)N3CCCCC3)c(=O)c12 | -21 | -20 | -2 | i | 10 | nt
CN(C(=O)CN(c1ccccc1)S(=O)(=O)c1ccc(F)cc1)C1CCS(=O)(=O)C1 (configuration not stated) | -3 | 0 | 12 | i | -6 | nt
Cc1ccc(CNC(=O)Cc2csc(Nc3nc(=S)[nH]c4ccccc34)n2)cc1 | 4 | nt | 4 | i | 40 | 26
SMILES | TIM10 inh | PfHsp90 yeast 2 | tim23-1 inh | Rce1 inhib | tim10-1 inh | tim10-1 conf
O=C(Nc1ccc(NC(=O)c2ccc3c(c2)OCCO3)cc1)c1ccccc1 | -11 | -91 | -14 | i | -23 | nt
Cc1ccc(OCCN2CCN(c3ncnc4sc(C)c(C)c34)CC2)cc1 | 33 | 8 | 36 | i | 47* | 31
Cc1cccc(N2CCN(C(c3cccs3)c3nnnn3C(C)(C)C)CC2)c1C (configuration not stated) | 28 | -6 | 14 | i | 14 | nt
COc1ccc(C(=O)NCC23C=CC(O2)C2C(=O)N(Cc4ccccc4)C(=O)C23)cc1 (configuration not stated) | 13 | nt | 20 | i | 33 | nt
CSCC[C@H](NC(=O)c1cccs1)C(=O)N1CCC2(CC1)NCCc1[nH]cnc12 | -2 | 21 | 1 | i | -1 | nt
CCc1cc2c(NCc3ccccc3)nc(C)nc2s1 | 24 | 7 | 43 | i | 48* | 24
OCCN1CCN(CCCN2c3ccccc3Sc3ccc(C(F)(F)F)cc32)CC1 | 20 | 11 | 6 | i | 42* | 30*
COC(=O)c1cc(Cl)cc(Cl)c1OS(=O)(=O)N(C)C | -3 | -3 | 24 | i | 41* | 10
O=C(CNCc1ccccc1Cl)Nc1ccc2c(c1)OCCO2 | -19 | -2 | 19 | i | 10 | nt
CC(C)(C)n1nnnc1C(c1ccc(Cl)cc1)N1CCCc2ccccc21 (configuration not stated) | 28 | nt | 45 | i | 37 | nt
CC1CCN(C(=O)c2ccc3c(Cl)c4c(nc3c2)CCCC4)CC1 | 8 | 15 | 40 | i | 47* | 40*
OC(CNCC1CCCO1)Cn1c2ccc(Cl)cc2c2cc(Cl)ccc21 (configuration not stated) | -24 | -14 | -32 | i | 43* | 22
Cc1ccccc1C(=O)Oc1ccc(-c2csnn2)cc1 | 2 | 40 | 14 | i | 12 | nt
O=C(C=Cc1ccccc1)c1cccs1 | nt | 9 | nt | nt | nt | nt
COc1cc(-c2nc(-c3cccc(C(F)(F)F)c3)no2)cc(OC)c1OC | 35 | -7 | 10 | i | 41* | 31*
C=CCN1CCN(C(=O)CCc2ccccc2)CC1 | 11 | -17 | 3 | i | -16 | nt
O=C(NCC(=O)N1CCN(S(=O)(=O)c2cccc(F)c2)CC1)c1ccc(Br)o1 | -7 | nt | 18 | i | 5 | nt
CC(=O)n1cc(/C=N/NC(=O)c2ccc([N+](=O)[O-])cc2)c2ccccc21 | 6 | 19 | 19 | i | -1 | nt
CCOC(=O)c1c(C)oc2ccc(NS(=O)(=O)c3cccs3)cc12 | 29 | -32 | 37 | i | 42* | 21
CSc1nsc(/C=C/Nc2ccc(F)cc2F)c1C#N | 28 | -1 | 32 | i | 46* | 41*
Cc1ccn2cc(-c3cccc(S(=O)(=O)N4CCCCC4)c3)nc2c1 | 25 | -7 | 38 | i | 48* | 20
CCc1ccc(NC(=O)C/C(C)=N/NC(=O)COc2ccc(C)cc2Br)cc1 | 5 | -10 | 47 | i | 45* | 22

Screening results as filed in PubChem BioAssay.
